Assay results published in PubChem BioAssay AID504834 (National Center for Advancing Translational Sciences (NCATS), 2011).
In all, about 320,000 compounds went through this assay and about 22,000 (6.9%) were called active. Roughly 27% stayed inconclusive and do not appear here. The call rests on the fitted dose curve; in most records, active means well fitted inhibition curve with a large enough effect; inconclusive means small, poorly fitted or top-dose-only effect, or another doubt; inactive means no such curve, though single readings can be large or run the other way. For the sample, actives were picked, then their nearest neighbours and some compounds at random.

assay: Primary qHTS for delayed death inhibitors of the malarial parasite plastid, 96 hour incubation; conditions: P. falciparum luciferase reporter growth; series mostly up to 28.7 µM; activity change, negative = inhibition: at the top concentration
In short: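 Two-generation exposure (96 h) targets delayed-death phenotype. Reporter parasites carrying integrated firefly luciferase, in red cells at 2% hematocrit and 0.05% parasitemia final, kept at 37 C, 5% CO2; luminescence loss indicates inhibition.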
On the % scale 0 is the no-effect control and ±100 the full control effect; potency means the concentration at half of the fitted maximal effect.

Structure (SMILES) | activity change, negative = inhibition | Potency
CCc1ccc(-c2nn(-c3ccccc3C)cc2C(=O)N2CCN(C3CCS(=O)(=O)C3)CC2)cc1 (centres undefined) | -29% (inactive) | 
COC(=O)c1cccc(NS(C)(=O)=O)c1 | 1.35% (inactive) | 
O=C(c1ccccc1-c1ccccc1)N1CCOCC1 | 31% (inactive) | 
C#CC(C)(C)NC(=O)c1cnc(-c2ccccc2)nc1-c1ccccc1 | -11.7% (inactive) | 
COc1cc(C2C(C(=O)c3ccco3)=C(O)C(=O)N2c2cc(C)on2)ccc1OCc1ccccc1 (centres undefined) | -4.61% (inactive) | 
CN(c1ccc(OCC(=O)O)cc1)S(=O)(=O)c1ccc2ccccc2c1 | -7.57% (inactive) | 
CSc1nc2ccc(S(=O)(=O)N3CCc4ccccc43)cc2s1 | -24.9% (inactive) | 
NS(=O)(=O)c1cccc(NC(=O)CN2CCCc3ccccc32)c1 | 1.97% (inactive) | 
CC(C)=C1SC(N2CCN(c3ccc(C)c(Cl)c3)CC2)=NC1=O | 0.284% (inactive) | 
CC(=O)c1c(C)[nH]c(=S)c(C#N)c1-c1ccc(F)cc1 | 24.5% (inactive) | 
CCC(C)(C)NC(=O)C(c1cccn1C)N(Cc1ccc(C)cc1)C(=O)Cn1nnc2ccccc21 (centres undefined) | -27.8% (inactive) | 
Cc1ccc2nc(N3CCN(C(=O)c4ccco4)CC3)sc2c1 | -9.37% (inactive) | 
COc1ccc(/C=N/n2nnnc2N)cc1OC | 0% (inactive) | 
CSC1=NC2(C)CCCCC2C12C=CC(=O)C=C2 (centres undefined) |  | 13.1 µM (active)
CNC1(c2nnnn2-c2c(C)cccc2C)CCOC(C)(C)C1 (centres undefined) | -24.4% (inactive) | 
Cc1ccc(C(=O)OC(C)CN2CCOCC2)cc1 (centres undefined) |  | 5.86 µM (active)
CCCn1c(N)c(C(=O)CSc2nc3ccccc3c(=O)n2-c2ccc(OC)cc2)c(=O)[nH]c1=O | 76.7% (inactive) | 
Cc1nnc(NC(=O)Nc2ccc(Cl)c(Cl)c2)s1 | -59% (inactive) | 
Cc1cc(NC(=O)Nc2ccc(Cl)cc2)n(-c2ccccc2)n1 | 14.1% (inactive) | 
CCCc1cc(=O)oc2cc(OCC(=O)Nc3ccc(CN4CCOCC4)cc3)c(Cl)cc12 |  | 10.4 µM (active)
COc1ccc(NC(=O)CN(C)C(=O)c2n[nH]c3ccccc23)cc1 | 82.2% (inactive) | 
CC(=O)N/C(=C\c1ccccc1)C(=O)OC(C)C(=O)N(C)c1ccccc1 (centres undefined) | 22.6% (inactive) | 

Structure (SMILES) | activity change, negative = inhibition | Potency
Cc1ccccc1Nc1nc(-c2cccnc2)cs1 | -7.11% (inactive) | 
CCN(CC(=O)Nc1cccc(S(N)(=O)=O)c1)Cc1nc2ccccc2c(=O)[nH]1 | -6.39% (inactive) | 
O=C(COC(=O)/C=C/c1ccc2c(c1)OCO2)NC1CCS(=O)(=O)C1 (centres undefined) | 13.5% (inactive) | 
COP(=O)(NS(=O)(=O)c1ccccc1)OC |  | 5.22 µM (active)
COc1ccccc1NC(=O)C1CCN(C(=O)c2ccc(C(C)(C)C)cc2)CC1 | 25.4% (inactive) | 
Cc1ccc(C(=O)N/C(=C\c2ccco2)C(=O)NC2CCS(=O)(=O)C2)cc1 (centres undefined) | 38.1% (inactive) | 
Cc1ccc(C)c(N2CCN(C(=O)CCCCn3c(=O)[nH]c4ccccc4c3=O)CC2)c1 | 8.49% (inactive) | 
Cc1ccc(NC(=O)Nc2nnc(-c3ccncc3)s2)cc1 |  | 9.28 µM (active)
O=C(CSc1nc2ccccc2c(=O)n1-c1ccc(F)cc1)NC1CC1 | -26.1% (inactive) | 
CCn1c(SCC(=O)NNC(=O)c2ccc(OC)cc2)nnc1C(C)C | -16.7% (inactive) | 
COc1ccccc1N1CCN(C(=O)c2ccc(S(=O)(=O)N3CCCCC3)cc2)CC1 | 0.287% (inactive) | 
COc1ccc2[nH]c(C(=O)N/N=C/c3cc(OC)c(OC)c(OC)c3)cc2c1 |  | 5.86 µM (active)
COc1cc(C(=O)NCC2(c3ccccc3)CCCC2)ccc1OC(C)C | 33% (inactive) | 
CCCCCCOc1ccc(OC(=O)c2cccnc2)cc1 | 42.3% (inactive) | 
COc1ccc(NC(=O)CSc2nc(SC)ns2)c(OC)c1 | 4.59% (inactive) | 
O=C(COc1ccccc1[N+](=O)[O-])N/N=C/c1ccc[nH]1 | 31.6% (inactive) | 
CC(Cc1cccs1)NC(=O)c1cccc(Cl)c1 (centres undefined) | 43.8% (inactive) | 
CC(=O)c1c(C)oc2ccc(NS(=O)(=O)c3ccccc3)cc12 | 27% (inactive) | 
O=C(c1ccc(S(=O)(=O)N2CCCC2)cc1)N1CCN(c2ccccc2F)CC1 |  | 4.65 µM (active)
Cc1ccc(Cc2nnc(SCC(=O)Nc3ccccc3C)[nH]c2=O)cc1 | -9.18% (inactive) | 
O=C(COc1ccc(Cl)cc1)Nc1ccc2oc(=O)ccc2c1 | 77.3% (inactive) | 
O=S(=O)(Nc1n[nH]c(C(F)(F)F)n1)c1ccccc1 | 28.7% (inactive) | 

Structure (SMILES) | activity change, negative = inhibition | Potency
CCOc1ccc(C(=O)Nc2c3c(nn2-c2ccccc2)CS(=O)(=O)C3)cc1 | -17.2% (inactive) | 
Cc1cc(/C=N/NC(=O)c2cccnc2)c(C)n1CC(C)C | 33.1% [at 5.75 µM] (inactive) | 
O=C(O)c1ccc(F)c(S(=O)(=O)Nc2ccccc2)c1 | 24.9% (inactive) | 
c1ccc(CCNC2CCCCCC2)cc1 | 38.6% (inactive) | 
C/C(CCC(=O)OC[C@H]1O[C@H](C#Cc2ccccc2)C=C[C@@H]1Oc1ccc(C)cc1)=N\OC[C@@H](O)[C@H]1O[C@@H]2OC(C)(C)O[C@@H]2[C@H]1O |  | 13.1 µM (active)
Cn1cnnc1Sc1ccc(CN2CCN(C3CCCC3)C(CCO)C2)o1 (centres undefined) | 1.4% (inactive) | 
CC1CCC2CCCCC2N1C(=O)c1cc([N+](=O)[O-])cc([N+](=O)[O-])c1 (centres undefined) | -2.82% (inactive) | 
COc1ccc(-c2nnc(SCC(=O)Nc3cccnc3Cl)n2C)cc1 | -2.25% (inactive) | 
Cc1cc(C)cc(OCC(=O)Nc2ccc(S(=O)(=O)Nc3ccccn3)cc2)c1 |  | 1.65 µM (active)
Cc1nc2ccccc2c(=O)n1NC(=O)c1ccccc1 | -8.41% (inactive) | 
COc1ccc2oc(=O)cc(-c3cc4ccccc4o3)c2c1 | 19.1% (inactive) | 
O=C(Nc1ccc(-c2cscn2)cc1)C1CCCN(Cc2ccc(CO)o2)C1 (centres undefined) | 6.28% (inactive) | 
COc1ccc(NC(=O)CCCN2C(=O)C(c3ccccc3)Oc3cccnc32)cc1 (centres undefined) | 100% (inactive) | 
COc1ccc(C(=O)COC(=O)CNC(=O)c2cccs2)cc1Br | -21.6% (inactive) | 
COc1ccccc1CNC(=O)CN1CCC(n2cnc3cc(F)ccc32)CC1 | 45.9% (inactive) | 
COc1ccc([N+](=O)[O-])cc1N(CC(O)CN(CC(C)C)CC(C)C)S(=O)(=O)c1ccc(C)cc1 (centres undefined) | -6.94% (inactive) | 
O=C(Nc1ccc2ccccc2c1)Nc1ccc2snnc2c1 |  | 4.65 µM (active)
O=C(CCN1C(=O)C2CCCCC2C1=O)Nc1ccc(OC(F)F)cc1 (centres undefined) | 5.43% (inactive) | 
Cc1ccc(OCc2cc(C(=O)N(C)CCc3ccccc3)no2)cc1C |  | 13.1 µM (active)
CCCCn1c(SCc2ncc(-c3ccccc3)o2)nc2cc(S(N)(=O)=O)ccc21 |  | 14.7 µM (active)
Cc1ccc(SCc2c(C(=O)N/N=C/c3cccnc3)nnn2-c2nonc2N)cc1 | -6.32% (inactive) | 
COc1ccc(C(=O)NCc2nnc(SCC(=O)NC3=NCCS3)n2C)cc1 | 16.2% (inactive) | 

Structure (SMILES) | activity change, negative = inhibition | Potency
COc1ccc(NC(=O)COc2ccc(C(=O)c3ccc(F)cc3)cc2)cc1S(N)(=O)=O | -26.2% (inactive) | 
CSc1nnc(NC(=O)c2nc(S(=O)(=O)Cc3ccc(C)cc3)ncc2Cl)s1 | 2.67% (inactive) | 
CN(C)S(=O)(=O)c1cccc(NC(=O)COC(=O)c2cc(=O)[nH]c(=O)[nH]2)c1 | 6.59% (inactive) | 
Cn1c(=O)cc(SCC(=O)N2CCCC2)c2cc(Cl)ccc21 | 2.24% (inactive) | 
CCc1cccc(NC(=S)N(CCN(C)C)C2CCN(C(C)C)CC2)c1 | 6.36% (inactive) | 
CN(C)CC(O)COc1ccc(C(C)(C)c2ccc(OCC(O)CN(C)C)cc2)cc1 (centres undefined) | 53% (inactive) | 
CC1(C)CC(=O)C=C(c2ccc3ncccc3c2)C1 | -12.4% (inactive) | 
CCCCCNC(=O)C1c2ccccc2Oc2ccccc21 | 0% (inactive) | 
Cc1ccc(OCC(=O)Nc2ccc(S(=O)(=O)Nc3ccccn3)cc2)cc1 | 42.9% (inactive) | 
CCOc1ccc(NC(=O)CSc2nncn2C)cc1 | 30.9% (inactive) | 
COc1ccc(/C=N/OCc2ccccc2C#N)c(OC)c1 | 135% (inactive) | 
COc1ccc(C)cc1NC(=O)CNCc1cccs1 |  | 11.7 µM (active)
COc1ccc(Nc2cc(=O)oc3ccccc23)cc1 |  | 2.62 µM (active)
CC(=O)c1ccccc1NC(=O)C1CC(=O)N(c2ccc3c(c2)OCCO3)C1 (centres undefined) | -15.7% (inactive) | 
O=C(CNC(=O)c1ccccc1)Oc1ccc([N+](=O)[O-])cc1 | 1.08% (inactive) | 
COc1ccc(N2C(=O)NC(NS(=O)(=O)c3ccc(Cl)cc3)(C(F)(F)F)C2=O)cc1 (centres undefined) | -10.3% (inactive) | 
CNC(=O)N1c2ccccc2C=Cc2ccccc21 | -13.3% (inactive) | 
COC(=O)c1ccc(OC(=O)c2cnccn2)cc1 | -0.0686% (inactive) | 
COc1nc(OC)nc(N(C)CCO)n1 | 45.2% (inactive) | 
COc1ccccc1NC(=O)CSc1nc2sc3c(c2c(=O)n1-c1ccccc1)CCN(C)C3 |  | 1.65 µM (active)
Cc1nc(-c2ccc(F)cc2)c(CC(=O)N2CCN(S(=O)(=O)c3ccc(F)cc3)CC2)s1 |  | 13.1 µM (active)
CCOC(=O)c1sc(NC(=O)c2sc(C)nc2C)nc1C | 32.2% (inactive) | 

Structure (SMILES) | activity change, negative = inhibition | Potency
CCOC(=O)c1ccc(N2C(=O)CC(N3CCN(C(=O)c4ccccc4)CC3)C2=O)cc1 (centres undefined) | 25.2% (inactive) | 
COC(=O)C1=C(c2ccc3ccccc3c2)C[C@@H]2CC[C@H]1N2C(=O)NCCO | -21.9% (inactive) | 
Cc1cc(C)cc(NC(=O)CCN2C(=O)c3ccccc3C2=O)c1 | 8.26% (inactive) | 
COCCCNC(=O)C1CC(=O)N(CCc2ccc(F)cc2)C1 (centres undefined) | 23.2% (inactive) | 
Cc1ccc(-n2cnc3ncnc(-c4ccccc4)c32)cc1 | 35% (inactive) | 
CCOC(=O)C1CCN(C(=O)Nc2ccc(Cl)cc2)CC1 | -7.09% (inactive) | 
CCCCCCCCCCCCN1C(=O)CSC1c1cccnc1 (centres undefined) |  | 1.65 µM (active)
NC(N)=Nc1nc(-c2ccccc2)c2cc(Cl)ccc2n1 | 51.4% (inactive) | 
O=C(O)[C@@H](S)[C@H](S)C(=O)O |  | 1.69 µM (active)
CCN1CCN(C(=O)C2CCCN(S(=O)(=O)c3ccc(OC)c(OC)c3)C2)CC1 (centres undefined) | -7.76% (inactive) | 
Cc1cc2oc(=O)cc(CN(C)Cc3ccc(OC(F)F)cc3)c2cc1Cl |  | 2.62 µM (active)
COc1cccc(NC(=O)CN(C)CC(=O)c2c(N)n(Cc3ccccc3)c(=O)n(C)c2=O)c1 | -24.5% (inactive) | 
CCC(CC)COC(=O)C1=C(C)NC(=O)NC1c1ccc([N+](=O)[O-])cc1 (centres undefined) |  | 4.65 µM (active)
C[n+]1cc(-c2ccccc2)oc1-c1ccccc1 | 65.7% (inactive) | 
C=CCc1ccccc1OCC(O)CN1CCN(CCO)CC1 (centres undefined) | -15.9% (inactive) | 
COc1ccccc1OC(C)C(=O)Nc1ccc(S(=O)(=O)Nc2nccs2)cc1 (centres undefined) | 50.1% (inactive) | 
O=C(Nc1nnc(-c2ccc(F)cc2)s1)c1c(F)cccc1Cl | 15.7% (inactive) | 
CCOC1CCCCC1NS(=O)(=O)c1ccc(Cl)cc1 (centres undefined) |  | 9.28 µM (active)
CC(=O)N/C(=N/c1nc(C)cc(C)n1)Nc1ccc(F)cc1F | 14.6% (inactive) | 
CC(C)(C)[Si](OCC[C@@H]1C[C@@]1(C)[C@@H](NP(=O)(c1ccccc1)c1ccccc1)c1ccccc1)(c1ccccc1)c1ccccc1 |  | 2.33 µM (active)
Cc1cc(C(=O)NC2CC(C)(C)Cc3c2cnn3-c2ccccc2)n[nH]1 (centres undefined) | -4.15% (inactive) | 
